Common to all, as to test: qHTS profiling for inhibitors of Plasmodium falciparum proliferation (AID 504749); further: nearly all actives have a fitted effect of over 60% in size
Conditions in all cases: P. falciparum in erythrocytes, SYBR Green DNA, 72 h; series mostly up to 28.7 µM

One experiment deals with CP266. Put shortly: (§1)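 SYBR Green fluorescence (ex 485 nm, em 535 nm) reports parasite DNA after 72 h compound exposure of infected red cells at 0.3% parasitemia, 2.5% hematocrit; signal normalized to 0.29 uM artemisinin and vehicle wells.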
For the next experiment, the system named is CP268. In outline:
as §1

A further experiment deals with CP269. In outline: as §1
The subject of another experiment is CP286. In outline:
as §1

The subject of a further experiment is CP291. In outline: as §1
The next experiment concerns CP297. In outline: as §1
The subject of the next experiment is CP305. Put shortly:
as §1

The test system of a further experiment is CP315. Put shortly:
as §1

For the next experiment, the system named is CP325. In outline: as §1
The subject of the next experiment is CP329. Put shortly: as §1

The structures appear in SMILES notation. Records with an inconclusive call do not appear. Calls of active or inactive are those of the source. The call rests on the fitted dose curve; in most records, active means well fitted inhibition curve with a large enough effect; inconclusive means small, poorly fitted or top-dose-only effect; inactive means flat fitted curve, though single readings scatter.
Potency means the concentration at half of the fitted maximal effect.

Take `ClC(Cl)Cl`: the Potency entry in the experiment with CP266, in the experiment on CP268, in the experiment on CP269, in the experiment on CP286, in the experiment with CP291 and in the experiment with CP297 was “inactive” throughout. Besides, the Potency entry with CP305, in the experiment on CP315, with CP325 and with CP329 was “inactive” in each case.
For the compound `COC(=O)[C@@H](N)CS`, the Potency result in the experiment with CP266, with CP268, in the experiment on CP269, with CP286, with CP291 and in the experiment with CP297 was “inactive” each time. The Potency entry in the experiment with CP305, with CP315, in the experiment with CP325 and in the experiment with CP329 was “inactive” throughout.
Regarding `OB(O)O`, the Potency result in the experiment with CP266, in the experiment with CP268, in the experiment on CP269, with CP286, in the experiment with CP291 and in the experiment with CP297 was “inactive” in each case. In addition, the Potency result in the experiment with CP305, with CP315, in the experiment on CP325 and in the experiment with CP329 was “inactive” throughout.
With `O=C(O)CCC/C=C\C[C@@H]1[C@@H](/C=C/[C@@H](O)COc2cccc(C(F)(F)F)c2)[C@H](O)C[C@@H]1O`, the Potency result in the experiment on CP266, in the experiment on CP268, in the experiment on CP269, in the experiment on CP286, in the experiment with CP291 and in the experiment on CP297 was “inactive” in each case. In addition, the Potency result in the experiment on CP305, with CP315, in the experiment with CP325 and in the experiment with CP329 was “inactive” throughout.
On to `CC(C)CCC[C@@H](C)[C@H]1CC[C@H]2[C@@H]3CC[C@@H]4C[C@H](O)CC[C@]4(C)[C@H]3CC[C@]12C`, for which the Potency entry in the experiment with CP266, in the experiment on CP268, with CP269, with CP286, in the experiment with CP291 and in the experiment on CP297 was “inactive” in each case. In addition, the Potency result in the experiment with CP305, in the experiment with CP315, with CP325 and in the experiment on CP329 was “inactive” in each case.
With `Cc1ncc(C[n+]2csc(CCOP(=O)(O)OP(=O)(O)O)c2C)c(N)n1`, the Potency entry in the experiment with CP266, in the experiment with CP268, with CP269, in the experiment with CP286, with CP291 and with CP297 was “inactive” each time. The Potency entry with CP305, in the experiment on CP315, with CP325 and in the experiment on CP329 was “inactive” in each case.
As to `C=CCN1CCCC1CNC(=O)c1cc(S(N)(=O)=O)cc(OC)c1OC` (centres undefined), the Potency result in the experiment on CP266, in the experiment with CP268, in the experiment on CP269, in the experiment with CP286, in the experiment on CP291 and in the experiment on CP297 was “inactive” in each case. For the same compound, the Potency entry in the experiment on CP305, with CP315, in the experiment on CP325 and in the experiment with CP329 was “inactive” in each case.
Take `OC/C=C/c1ccccc1`: the Potency result in the experiment on CP266, with CP268, in the experiment with CP269, with CP286, in the experiment on CP291 and in the experiment on CP297 was “inactive” throughout. In addition, the Potency result in the experiment with CP305, in the experiment on CP315, in the experiment with CP325 and in the experiment on CP329 was “inactive” throughout.
With `CCC(Cc1c(I)cc(I)c(O)c1I)C(=O)O` (centres undefined), the Potency result in the experiment with CP266, in the experiment on CP268, in the experiment with CP269, in the experiment on CP286, in the experiment with CP291 and in the experiment with CP297 was “inactive” each time. Besides, the Potency result in the experiment on CP305, with CP315, in the experiment with CP325 and in the experiment with CP329 was “inactive” each time.
Turning to `O=C(NNCNNC(=O)c1ccncc1)c1ccncc1`, the Potency entry in the experiment on CP266, with CP268, in the experiment with CP269, with CP286, in the experiment with CP291 and in the experiment on CP297 was “inactive” throughout. In addition, the Potency result in the experiment with CP305, in the experiment on CP315, with CP325 and in the experiment on CP329 was “inactive” throughout.
For the compound `CC/C=C\C/C=C\C/C=C\C/C=C\C/C=C\C/C=C\CCC(=O)O`, the Potency result in the experiment on CP266, in the experiment with CP268, with CP269, in the experiment on CP286, in the experiment on CP291 and in the experiment on CP297 was “inactive” in each case. Further, the Potency result with CP305, in the experiment with CP315, in the experiment with CP325 and with CP329 was “inactive” in each case.
Turning to `C=Cc1ccc(S(=O)(=O)O)cc1`, the Potency entry with CP266, in the experiment with CP268, with CP269, with CP286, in the experiment on CP291 and in the experiment with CP297 was “inactive” in each case. The Potency entry with CP305, in the experiment with CP315, in the experiment with CP325 and in the experiment with CP329 was “inactive” throughout.
Turning to `CCOc1ccc(NC(=S)Nc2ccc(OCC)cc2)cc1`, the Potency entry with CP266, in the experiment on CP268, with CP269, in the experiment on CP286, with CP291 and in the experiment on CP297 was “inactive” throughout. Further, the Potency result with CP305, with CP315, with CP325 and with CP329 was “inactive” throughout.
On to `CS(=O)(=O)OCC(O)C(O)COS(C)(=O)=O` (centres undefined), for which the Potency result in the experiment with CP266, in the experiment on CP268, in the experiment with CP269, in the experiment on CP286, with CP291 and with CP297 was “inactive” each time. Besides, the Potency entry with CP305, in the experiment on CP315, with CP325 and in the experiment on CP329 was “inactive” each time.
Consider `C[C@H]1O[C@@H](O[C@H]2[C@@H](O)C[C@H](O[C@H]3[C@@H](O)C[C@H](O[C@H]4CC[C@@]5(C)[C@H](CC[C@@H]6[C@@H]5C[C@@H](O)[C@]5(C)[C@@H](C7=CC(=O)OC7)CC[C@]65O)C4)O[C@@H]3C)O[C@@H]2C)C[C@H](O)[C@@H]1O`, for which the Potency entry with CP266, in the experiment with CP268, with CP269, with CP286, with CP291 and in the experiment with CP297 was “inactive” in each case. The Potency entry with CP305, in the experiment on CP315, in the experiment on CP325 and in the experiment on CP329 was “inactive” throughout.
Consider `NC(=O)C1c2ccccc2CCc2ccccc21`, for which the Potency result with CP266, in the experiment on CP268, in the experiment with CP269, in the experiment with CP286, with CP291 and in the experiment on CP297 was “inactive” throughout. The Potency entry in the experiment with CP305, in the experiment with CP315, with CP325 and with CP329 was “inactive” throughout.
As for `CC(C)c1ncc([N+](=O)[O-])n1C`, the Potency entry with CP266, in the experiment with CP268, in the experiment with CP269, in the experiment with CP286, with CP291 and in the experiment on CP297 was “inactive” throughout. Also, the Potency entry with CP305, with CP315, with CP325 and with CP329 was “inactive” each time.
For `CCCC(CCC)C(=O)OC1C[C@H]2CC[C@@H](C1)[N+]2(C)C` (some centres undefined), the Potency entry with CP266 was “inactive”.
For the compound `CCN(CC)CCOc1ccc2nc(N(C)C)sc2c1`, the Potency result in the experiment on CP266, in the experiment on CP268, in the experiment with CP269, with CP286, with CP291 and in the experiment on CP297 was “inactive” each time. Also, the Potency entry with CP305, in the experiment with CP315, in the experiment on CP325 and in the experiment with CP329 was “inactive” in each case.
In the case of `O=C(CCCCCCCCCCCCC1CCCC1)Nc1ccc(S(=O)(=O)c2ccc(NC(=O)CCCCCCCCCCCCC3CCCC3)cc2)cc1`, the Potency entry in the experiment with CP266, in the experiment on CP268, in the experiment on CP269, in the experiment on CP286, in the experiment with CP291 and with CP297 was “inactive” in each case. For the same compound, the Potency result in the experiment on CP305, with CP315, in the experiment on CP325 and with CP329 was “inactive” throughout.
As for `O=P(O)(O)OP(=O)(O)O`, the Potency entry with CP266, with CP268, with CP269, in the experiment with CP286, in the experiment on CP291 and in the experiment on CP297 was “inactive” throughout. In addition, the Potency entry in the experiment with CP305, in the experiment on CP315, with CP325 and with CP329 was “inactive” throughout.
With `C#C[C@]1(O)CC[C@@H]2[C@H]3CCC4=CC(=O)CC[C@H]4[C@H]3C(=C)C[C@@]21CC`, the Potency is 301 nM (active) in the experiment on CP266; 426 nM (active) in the experiment on CP268; 536 nM (active) with CP269; 426 nM (active) in the experiment with CP291; 536 nM (active) with CP297; 426 nM (active) with CP305. In the experiment on CP315, the Potency was 478 nM (active). In the experiment on CP286, the Potency entry is “inactive”.

Values taken from PubChem BioAssay (NCATS).
